# PubChem BioAssay AID1851 (National Center for Advancing Translational Sciences (NCATS), 2009)
# The campaign covered roughly 16,000 compounds. About 5,100 (32%) were called active. About 25% were inconclusive and are not listed. Calls follow the shape of the dose curve; as a rule, active = well fitted curve in the direction sought with a large enough effect; inconclusive = small, poorly fitted or top-dose-only effect, or effect the other way; inactive = no such curve, though single readings can be large or run the other way. The list shows a part of the results.
# Target: Cytochrome P450 3A4 (Homo sapiens) (UniProt P08684)
# Sequence (P08684 whole entry, looked up): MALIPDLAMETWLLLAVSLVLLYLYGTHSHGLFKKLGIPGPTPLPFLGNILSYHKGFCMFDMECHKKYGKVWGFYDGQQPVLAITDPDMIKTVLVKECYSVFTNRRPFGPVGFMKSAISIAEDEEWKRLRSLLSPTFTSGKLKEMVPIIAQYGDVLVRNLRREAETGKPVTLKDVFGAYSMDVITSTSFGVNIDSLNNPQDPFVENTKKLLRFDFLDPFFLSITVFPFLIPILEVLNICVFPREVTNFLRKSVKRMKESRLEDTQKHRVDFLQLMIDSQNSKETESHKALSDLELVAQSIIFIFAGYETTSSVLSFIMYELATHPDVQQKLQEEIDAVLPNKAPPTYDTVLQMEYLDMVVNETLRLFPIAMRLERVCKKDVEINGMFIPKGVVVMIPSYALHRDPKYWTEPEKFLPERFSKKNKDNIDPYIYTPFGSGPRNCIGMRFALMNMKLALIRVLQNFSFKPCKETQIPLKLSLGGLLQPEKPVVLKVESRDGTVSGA
# Test: Cytochrome panel assay with activity outcomes
# Settings: recombinant CYP, pro-luciferin dealkylation, luminescence, p450-cyp3a4; series mostly up to 57.1 µM
# % is scaled to controls: 0 for no effect and ±100 for the full control effect.
SMILES,AC50,"activity, negative = inhibition"
Cn1nc(-c2ccccc2)c(C(=O)Nc2ccc(Cl)cc2)c1Cl,inactive,–
COc1ccc(C(=O)N2CCC3(CCN(Cc4ccc(C#N)cc4)CC3)CC2)cc1,inactive,–
COc1ccccc1-c1cncnc1-n1ccnc1,0.251 µM (active),–
Cc1ccc(Sc2cc(Cl)nc(N)n2)cc1,inactive,–
O=C(Cn1cc(C(=O)c2ccco2)c2ccccc21)NCc1ccco1,25.1 µM (active),–
Cc1ccc(-n2ncc3c2ncn2nc(-c4ccco4)nc32)c(C)c1,inactive,–
NCCCCCCNS(=O)(=O)c1cccc2ccccc12,6.31 µM (active),–
CCc1cccc(CC)c1NC(=O)CN(CC(=O)O)CC(=O)O,inactive,–
Cc1noc(C)c1C(=O)N1CCC[C@@]2(CCN(Cc3nccs3)C2)C1,15.8 µM (active),–
FC(F)(F)c1ccccc1-c1nc(NC2CCNCC2)c2ccccc2n1,inactive,–
COc1ccc(Cc2nnc(NC(=O)c3cccc([N+](=O)[O-])c3C)s2)cc1,10 µM (active),–
O=c1c(-c2ccccc2)nc2cncnc2n1-c1ccccc1,inactive,–
CCC(c1nnnn1CC1CCCO1)N(CCN1CCOCC1)Cc1cc2cc(C)ccc2[nH]c1=O (centres undefined),15.8 µM (active),–
O=C(c1ccccc1)c1ccc2n1CC[C@H]2C(=O)O,inactive,–
Clc1cccc(C=NC=Nc2cccc(Cl)c2)c1,inactive,–
Clc1ccc(Cn2c(-c3cccnc3Cl)nc3ccccc32)c(Cl)c1,–,-20.9% [at 2.29 µM] (inactive)
COCCNc1ncnc2ccc(-c3cccc(NS(C)(=O)=O)c3)cc12,15.8 µM (active),–
O=S(=O)(O)c1ccc(N=Nc2ccc3c(S(=O)(=O)O)cccc3c2O)c2ccccc12,–,-9.88% [at 11.4 µM] (inactive)
Cc1nc2ccccc2n1CC(=O)N/N=C\C=C\c1ccccc1,inactive,–
CN=C1S/C(=C\c2ccc(Sc3ccc(Cl)cc3)o2)C(=O)N1C,inactive,–
O=C1c2ccccc2C(Cc2ccncc2)(Cc2ccncc2)c2ccccc21,0.501 µM (active),–
CCn1ccc(C(=O)NC2C(=O)N3C(C(=O)O)=C(C)CSC23)n1 (centres undefined),inactive,–
COc1cccc2cc(C(=O)CC3(O)C(=O)N(Cc4ccccc4)c4ccccc43)c(=O)oc12 (centres undefined),7.08 µM (active),–

SMILES,AC50,"activity, negative = inhibition"
CCOc1ccc(N=C2NC(=O)C(CC(=O)O)S2)cc1 (centres undefined),inactive,–
Cc1c(N(C)CS(=O)(=O)O)c(=O)n(-c2ccccc2)n1C,inactive,–
COc1cccc(Cn2c(=O)c(-c3cccs3)nc3cnc(OC)nc32)c1,3.98 µM (active),–
C[C@@H]1CCCC(CC(=O)O)(CC(=O)O)C1,–,-9.8% [at 11.4 µM] (inactive)
C[C@@H](CCC(=O)O)C(=O)O,–,-7.96% [at 11.4 µM] (inactive)
C1CCc2nnnn2CC1,inactive,–
COC(=O)C1CSC(C(=O)OC)N1C(=O)Nc1c(C)cccc1C (centres undefined),inactive,–
C[C@H](CO)NC(=O)[C@H](C)[C@@H]1C[C@@]1(C)[C@@H](NC(=O)OCc1ccccc1)c1ccccc1,5.01 µM (active),–
CCNC(=O)c1ccc(-n2nc(C(F)(F)F)c3c2CCCC3)cc1,inactive,–
COC(=O)[C@@]1(Cc2ccccc2)[C@H]2c3cc(C(=O)N4CCCC4)n(CC4CC4)c3C[C@H]2CN1C(=O)c1ccccc1,3.16 µM (active),–
COC(=O)[C@H]1C[C@@H]1[C@H](NC(C)=O)c1ccccc1,inactive,–
CC(C)NC(=O)N1CC2(CCN(C(=O)c3ccco3)CC2)C1,inactive,–
Cc1cc(N2C(=O)C(O)=C(C(=O)c3ccco3)C2c2ccc(O)cc2)no1 (centres undefined),inactive,–
O=C(CSc1nnnn1C1CCCC1)Nc1ccc(F)cc1,14.1 µM (active),–
COC(=O)[C@@]1(Cc2ccc(F)cc2)[C@H]2c3cc(C(=O)N4CCCC4)n(Cc4ccc(C)c(F)c4F)c3C[C@H]2CN1C(=O)c1ccccc1,2.51 µM (active),–
COc1ccc2c(c1)c(CC(=O)N1CCOCC1)c(C)n2C(=O)c1ccc(Cl)cc1,5.01 µM (active),–
Cc1ccsc1/C=N/Nc1nc(Cl)c(Cl)cc1Cl,–,-21% [at 2.29 µM] (inactive)
Cc1nnc(N(C)C(=O)c2ccccn2)s1,inactive,–
CCN(CC)CCOc1ccc(Cc2ccccc2)cc1,inactive,–
CN1CCN(NC(=O)CN2C(=O)/C(=C/c3c(Cl)cccc3Cl)SC2=S)CC1,14.1 µM (active),–
Cc1cc(C)c[n+](CC(=O)c2cc3ccccc3oc2=O)c1,inactive,–
Cc1c(-c2c(C#N)c(N)nc3c2CCCCCC3)cnn1C,7.94 µM (active),–
COC(=O)C(C(=O)OC)C(C[N+](=O)[O-])c1ccc(OC)c(OC)c1 (centres undefined),–,-7.76% [at 2.29 µM] (inactive)

SMILES,AC50,"activity, negative = inhibition"
O=C(N/N=C/c1ccc(O)cc1)c1csc2ccccc12,–,-23.9% [at 11.4 µM] (inactive)
COc1ccc(Nc2ncc3c(n2)CC(c2ccc(C)cc2)CC3=O)cc1 (centres undefined),8.91 µM (active),–
CCNc1ncc2nc(-c3ccc(F)cc3)c(=O)n(C)c2n1,inactive,–
CCN1C(=O)C(CC(=O)Nc2ccc(Br)cc2)N(CCCc2ccccc2)C1=S (centres undefined),2.51 µM (active),–
CS(=O)(=O)c1ccc([C@H](O)[C@H](CO)NC(=O)C(Cl)Cl)cc1,inactive,–
CCCOc1ccc(C(=O)NNC(=S)NC(=O)CC)cc1,–,-8.65% [at 2.29 µM] (inactive)
O=C1CN2CCN(CC2)CC(=O)Nc2ccc(cc2)S(=O)(=O)c2ccc(cc2)NC(=O)CN2CCN(CC2)CC(=O)Nc2ccc(cc2)S(=O)(=O)c2ccc(cc2)N1,–,-29.8% [at 11.4 µM] (inactive)
CCCN1CCN(CCCNC(=O)Cn2nc(-c3ccc(C)cc3)ccc2=O)CC1,inactive,–
O=C(Nc1ccccc1)N1CC2(CCN(C(=O)c3ccco3)CC2)C1,inactive,–
COc1ccc(-n2nnnc2SCC(=O)Nc2ccccc2)cc1,14.1 µM (active),–
CC(=O)Nc1ccc(S(=O)(=O)NCCc2ccc(F)cc2)cc1,–,-13.3% [at 2.29 µM] (inactive)
CC(=O)NCCNc1ncncc1-c1ccc(N(C)C)cc1,2 µM (active),–
CSc1ccc(NC(=O)NCCN2CCc3ccccc3C2)cc1,inactive,–
CCOC(=O)N1CCN(C(=O)CN(C)S(=O)(=O)c2ccc3c(c2)C(C)(C)C(=O)N3C)CC1,inactive,–
CN1CCN(c2ncnc3ccc(-c4ccccc4Cl)cc23)CC1,5.01 µM (active),–
Cc1ccc(NC2=NC(c3ccccc3)n3c(nc(C)cc3=O)N2)c(C)c1 (centres undefined),14.1 µM (active),–
Cc1cc2nc(-c3ccc(SCC(=O)N4CCc5ccccc54)nc3)[nH]c2cc1C,–,-3.98% [at 2.29 µM] (inactive)
CCOc1nnc(C)c2c(C)n(-c3ccc(Cl)cc3)nc12,inactive,–
COc1cc(/C=N/Nc2snc(SC)c2C#N)cc(OC)c1OC,7.94 µM (active),–
CC(C)C12CN3CC(C(C)C)(CN(C1)C3c1ccco1)C2=O (centres undefined),–,-2.45% [at 2.29 µM] (inactive)
Cc1cccc(C(=O)N/N=C/c2ccc(OCC(=O)N3CCCCC3)cc2)c1,20 µM (active),–
C[C@@H](NC(=O)/C(C#N)=C/c1ccc(O)c(O)c1)c1ccccc1,15.8 µM (active),–
CC(=O)N[C@@H]1CONC1=O,–,-3.29% [at 11.4 µM] (inactive)

SMILES,AC50,"activity, negative = inhibition"
CC(C)CNCC(=O)N1c2ccccc2Sc2ccccc21,11.2 µM (active),–
CCOC(=O)N/N=C(/C)c1ccc([N+](=O)[O-])o1,–,-3.74% [at 2.29 µM] (inactive)
Cc1ccc(-c2ccc(=O)n(CC(=O)NCCN(C)C)n2)cc1,inactive,–
COc1cc(CNCCc2ccccc2)ccc1OCC(=O)NC(C)(C)C,inactive,–
COc1ccccc1-c1ccc2ncnc(NCc3ccccc3)c2c1,12.6 µM (active),–
O=[N+]([O-])c1cccnc1NCCNc1ncc(C(F)(F)F)cc1Cl,12.6 µM (active),–
Cc1cccc(Oc2coc3cc(OC(=O)c4cccs4)ccc3c2=O)c1,11.2 µM (active),–
CCOc1ccc(-c2nnc3n2N=C(c2ccc(OC)cc2)CS3)cc1,15.8 µM (active),–
CCC[C@H](Sc1nc(N)nc2nc[nH]c12)C(=O)O,–,-4.34% [at 11.4 µM] (inactive)
CSc1nsc(/C=C/Nc2ccc(Cl)cc2)c1C#N,8.91 µM (active),–
CC1CCN(CC[S-])CC1.O.O.[Cl][Pt],–,-1.49% [at 11.4 µM] (inactive)
O=C(Nc1cccc(F)c1)N1CC[C@@]2(CCCN(C(=O)c3cnccn3)C2)C1,12.6 µM (active),–
COc1ccccc1CNc1ncnc2ccc(-c3ccc4c(c3)OCO4)cc12,1.26 µM (active),–
CC[C@]1(O)C[C@H]2CN(CCc3c([nH]c4ccccc34)[C@](C(=O)OC)(c3cc4c(cc3OC)N(C=O)[C@H]3[C@@](O)(C(=O)OC)[C@H](OC(C)=O)[C@@]5(CC)C=CCN6CC[C@]43[C@H]65)C2)C1,3.98 µM (active),–
Cc1cccc(NC(NC(=O)c2cccnc2)C(Cl)(Cl)Cl)c1 (centres undefined),10 µM (active),–
NC(N)=NC(=O)c1nc(Cl)c(N)nc1N,inactive,–
CCNc1ncc2nc(-c3cn(C)c4ccccc34)c(=O)n(Cc3cccc(OC)c3)c2n1,3.98 µM (active),–
CC(C)N(CC(=O)O)CC(=O)O,–,-7.3% [at 11.4 µM] (inactive)
COc1cc(/C=C2/C(=N)N3C=CSC3=NC2=O)ccc1OCCCOc1c(C)cccc1C,20 µM (active),–
CCC(C)NC(=O)NC(=O)N(C1CCCCC1)S(C)(=O)=O (centres undefined),inactive,–
